# In PMC4336329 (PLoS ONE, 2015):
# The campaign covered roughly 310,000 compounds. About 14,000 (4.5%) showed an effect of 50% or more. The effect is printed as a negative number. This is one part of a sample in which strong results are shown more often than they occur.
# Biological target: human ether-à-go-go-related gene (hERG) potassium channel (human, UniProt Q12809)
# Assay: primary screen, population patch clamp on CHO cells stably expressing hERG; higher = less effect of the substance
# 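Further: peak tail current of the secondary pulse compared with the same well before compound.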
# human ether-à-go-go-related gene (hERG) potassium channel, sequence (Q12809 whole entry, looked up): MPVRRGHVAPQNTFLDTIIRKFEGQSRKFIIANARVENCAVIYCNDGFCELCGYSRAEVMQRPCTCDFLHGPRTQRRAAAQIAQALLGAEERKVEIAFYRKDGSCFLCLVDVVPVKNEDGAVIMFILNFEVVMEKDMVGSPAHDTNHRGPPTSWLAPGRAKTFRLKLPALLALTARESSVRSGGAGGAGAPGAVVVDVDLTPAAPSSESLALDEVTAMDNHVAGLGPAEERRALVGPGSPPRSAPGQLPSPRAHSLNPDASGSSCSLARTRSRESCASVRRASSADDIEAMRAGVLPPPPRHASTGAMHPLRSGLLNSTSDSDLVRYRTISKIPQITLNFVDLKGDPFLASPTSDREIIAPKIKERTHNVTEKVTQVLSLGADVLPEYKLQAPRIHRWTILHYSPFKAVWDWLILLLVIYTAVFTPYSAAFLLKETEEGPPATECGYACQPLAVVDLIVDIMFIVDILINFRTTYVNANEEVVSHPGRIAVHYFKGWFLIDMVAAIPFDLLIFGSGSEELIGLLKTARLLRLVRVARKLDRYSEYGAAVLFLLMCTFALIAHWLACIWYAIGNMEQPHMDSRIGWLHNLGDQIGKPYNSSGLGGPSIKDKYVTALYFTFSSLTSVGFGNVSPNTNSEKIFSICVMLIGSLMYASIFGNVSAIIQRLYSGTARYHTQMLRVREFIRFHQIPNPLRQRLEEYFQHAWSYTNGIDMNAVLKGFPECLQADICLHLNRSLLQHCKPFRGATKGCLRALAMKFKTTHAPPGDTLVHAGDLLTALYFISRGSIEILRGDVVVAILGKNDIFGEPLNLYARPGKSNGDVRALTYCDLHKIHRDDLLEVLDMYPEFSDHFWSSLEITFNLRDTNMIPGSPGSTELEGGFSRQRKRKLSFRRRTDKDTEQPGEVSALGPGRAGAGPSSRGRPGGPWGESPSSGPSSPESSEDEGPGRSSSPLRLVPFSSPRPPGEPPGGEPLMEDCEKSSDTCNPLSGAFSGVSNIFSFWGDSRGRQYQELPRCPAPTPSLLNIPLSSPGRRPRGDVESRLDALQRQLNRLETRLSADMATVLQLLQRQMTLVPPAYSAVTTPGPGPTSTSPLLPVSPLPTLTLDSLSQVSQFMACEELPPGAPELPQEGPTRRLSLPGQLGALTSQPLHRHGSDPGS
row,SMILES,"hERG current change (%, negative = inhibition) at 10uM [%]"
1,CC1(C)CC(NS(=O)(=O)c2ccc(Cl)cc2)CC(C)(C)N1,9.34
2,CCN(Cc1nc2ccccc2c(=O)[nH]1)Cc1cc(=O)oc2cc(OC)ccc12,-51.1
3,CC(C)N(C(=O)c1ccc2nc(-c3ccccc3)c(-c3ccccc3)nc2c1)C(C)C,-4.73
4,COc1ccc(/C=N/NC(=O)CCCC(=O)NC2CCCCC2)cc1,5.06
5,Cc1noc(C)c1S(=O)(=O)N1CCCC(C(=O)Nc2nccs2)C1 (stereo not shown),-13.6
6,CCOC(=O)c1ccc(NC(=S)N(CCCN2CCCC(C)C2)Cc2cccs2)cc1 (stereo not shown),-76.3
7,O=C(NCC(c1cccnc1)N1CCN(c2ccc(F)cc2)CC1)c1ccc(F)cc1 (stereo not shown),-47.6
8,O=C(Nc1ccc(Br)c(Br)c1)C1CCCO1 (stereo not shown),3.39
9,OCCC1CN(Cc2ccccc2O)CCN1CCc1ccccc1 (stereo not shown),-35.6
10,C/C(=N/NC(N)=S)c1ccc(Br)s1,16.8
11,CCc1ccccc1NC(=S)N(CCN1CCCCC1)Cc1ccco1,-46.7
12,CC(C)COc1ccc(C(=O)Nc2ccc(N3CCOCC3)cc2N2CCOCC2)cc1,1.07
13,Cl.O=C(CNCC1CCCCC1)Nc1ccc(OC(F)(F)F)cc1,-62.4
14,C=CCNC(=O)c1ccc(Cl)cc1Cl,11.8
15,CCOn1c(=O)c(=O)n(OC)c2ccccc21,-6.73
16,COc1ccc(N2CCN(c3nc4c(c(=O)[nH]c(=O)n4C)n3Cc3cccc(C)c3)CC2)cc1,-14.2
17,O=C(Nc1nnc(-c2ccccc2F)s1)Nc1ccccc1F,23.3
18,CSc1ccccc1OC1CCN(Cc2ccccc2)CC1.Cl,-24.3
19,CCN1CCN(CCNC(=O)C2CCN(Cc3nc(-c4ccc(Cl)cc4)oc3C)CC2)CC1,1.11
20,COc1ccc(Nc2nc(NCCO)nc(N3CCCC3)n2)cc1,-38.3
21,O=C(Cc1cccc2ccccc12)NCC1CCCO1 (stereo not shown),-5.85
22,O=C(C#Cc1ccccc1)NCc1ccccc1F,-2.39

row,SMILES,"hERG current change (%, negative = inhibition) at 10uM [%]"
1,CCN1CCCC1CN(Cc1cc2ccc(C)cc2[nH]c1=O)C(=S)Nc1ccc(OC)cc1 (stereo not shown),25.3
2,Cc1ccc2cc(CN(CC3CCCO3)C(=S)Nc3ccccc3)c(=O)[nH]c2c1 (stereo not shown),-37
3,COc1ccc(Cl)cc1NC(=O)CNCC(c1ccccc1)N(C)C.O=C(O)C(=O)O (stereo not shown),-73.9
4,CCOC(=O)C(Cc1ccc(OC)c([N+](=O)[O-])c1)NC(=O)CCC(=O)Nc1ccc(OC)cc1 (stereo not shown),1.35
5,Cc1nn(C(C)C(=O)NC(C)CCc2ccccc2)c(=O)c2cc3occc3n12 (stereo not shown),-13.7
6,COc1cccc(-n2cc3c(=O)n(C)c(=O)n(C)c3c2)c1,-3.89
7,COCCNC(=O)c1cc2cc3ccc(OC)cc3nc2o1,12.8
8,CN(C)C(CNC(=O)c1ccc(NS(=O)(=O)c2cccc([N+](=O)[O-])c2)cc1)c1ccco1 (stereo not shown),12.4
9,Cc1ccc(N(C(=O)c2ccc(S(=O)(=O)N3CCOCC3)cc2)C2C=CS(=O)(=O)C2)cc1 (stereo not shown),3.58
10,Cc1ccc(C2=NCCn3c2c2ccc([N+](=O)[O-])cc2[n+]3[O-])cc1,-7.51
11,CCCCN(C)C1=Nc2cccc3cccc1c23,-72
12,O=C(c1cc(COc2ccc(F)c(F)c2)on1)N1CCN(C2CCCCC2)C(=O)C1,-56.2
13,COc1ccc(NC(=S)N2CCC(c3nc4ccc(Cl)cc4[nH]3)CC2)c(OC)c1,-42.6
14,O=C(Cc1coc2cc3c(cc12)CCC3)NCC1(N2CCCCC2)CCCCC1,-76.9
15,c1cncc(CNc2ncnc3ccc(-c4ccoc4)cc23)c1,-71.4
16,O=C(Nc1ccccc1)N(CCCN1CCOCC1)Cc1cccs1,-40.1
17,N#Cc1cc[n+](CC(=O)c2ccc(NC(=O)c3ccccc3)cc2)cc1.[Br-],-14.6
18,Cc1ccc2[nH]c(-c3cccc(N)c3)cc2c1,18.4
19,O=C(Nc1ccccc1)/C(=C/c1cccc(Br)c1)NC(=O)c1ccco1,5.35
20,O=C(c1ccc2ccccc2c1)N1CCN(Cc2ccccc2)CC1,-24.4
21,COc1ccc(NC(=O)CCN2CCCCCC2)cc1,-12.3
22,C/C=C/c1ccc(OCC(=O)Nc2ccncc2)c(OC)c1,-14.9

row,SMILES,"hERG current change (%, negative = inhibition) at 10uM [%]"
1,COc1ccc(F)cc1C(=O)C1CCCN(Cc2cccn2-c2cccnc2)C1 (stereo not shown),-47
2,COc1ccc(C2(C)NC(=O)N(CC3CCCCC3)C2=O)cc1 (stereo not shown),9.8
3,CCN(CC)CCN(C(=O)C1=COCCO1)c1nc2ccc(C)cc2s1.Cl,-78.3
4,CCN(C(=O)CSc1nc2ccc([N+](=O)[O-])cc2s1)C1CCS(=O)(=O)C1 (stereo not shown),-61.8
5,O=C(Nc1ccc2nsnc2c1)N1CCCCC1,22.2
6,Clc1ccc(-n2ncc3c(NCc4ccccn4)ncnc32)cc1,4.15
7,CCN1/C(=C/c2cccc[n+]2C)Sc2ccc(OC)cc21.[I-],-67.3
8,CC(=O)N/C(=C/c1ccc2c(c1)OCO2)C(=O)NCCO,9.66
9,O=C(NCCCN1CCOCC1)c1ccc2c(c1)N(Cc1cccc(Cl)c1)C(=O)CS2,-16.7
10,Cc1cc(C(=O)N2CCCC(CCC(=O)N3CCN(c4ccccn4)CC3)C2)c(C)o1 (stereo not shown),-9.16
11,O=C(/C=C/c1ccc(Br)cc1)NCCCn1ccnc1,-57
12,CC(C)c1ccc(NC(=O)CSc2ncccc2C(=O)Oc2cccc([N+](=O)[O-])c2)cc1,8.39
13,Cc1nc2cc(F)ccc2n1C1CCN(Cc2nnnn2CCc2ccccc2)CC1.Cl,-65.7
14,COc1ccc(CNC2CCCCC2C)c(OC)c1 (stereo not shown),-56.9
15,O=C(O)CCC(=O)N1N=C(c2ccco2)CC1c1ccco1 (stereo not shown),-78.1
16,Cc1occc1C(=O)N1CCN(c2ccccc2)CC1,-8.67
17,CCCCCCCCN1[C@@H](CC(=O)OC)c2cc(C(F)(F)F)ccc2S1(=O)=O,1.99
18,CCN(CC)CC(=O)NC1CCCc2c1cnn2-c1cc(F)cc(F)c1 (stereo not shown),-9.77
19,CSc1nc2n(n1)C(c1cccc(F)c1)C(C(=O)Nc1ccc(C)cc1C)=C(C)N2 (stereo not shown),-0.769
20,O=C(c1ccc(F)cc1)N1CCC(c2ccccc2)C1 (stereo not shown),2.75
21,CCOc1cc(C)c(Cl)cc1S(=O)(=O)n1nnc2ccccc21,6.52
22,NC(=O)[C@@H]1CCCN1Cc1nc(Cc2ccccc2F)no1,7.29

row,SMILES,"hERG current change (%, negative = inhibition) at 10uM [%]"
1,Cc1ccc2nc3c(c(Nc4ccc(O)cc4)c2c1)CCC3.Cl,-21.2
2,COc1ccc(CCN(C)CCC(=O)Nc2ccc(C)cc2)cc1OC.Cl,-64.3
3,CCN(CC(=O)Nc1ccc(NC(C)=O)cc1)C(=O)CC1OC(=O)c2ccccc21 (stereo not shown),5.6
4,C/C(=C\[C@@H](NP(=O)(c1ccccc1)c1ccccc1)c1ccccc1)CO[Si](c1ccccc1)(c1ccccc1)C(C)(C)C,5.58
5,CCCc1nc(-c2ccc(-c3ccc(F)cc3)cc2)no1,7.85
6,CCN(CC(=O)Nc1ccc(OC)cc1)CC(=O)Nc1ccc(Cl)cc1F,-6.34
7,CN1CCN(Cc2nc3ccccc3c(=O)n2Cc2nc(-c3ccc4ccccc4c3)cs2)CC1,-6.55
8,COC(=O)Cc1coc2cc(OC)ccc12,11.9
9,CCN1CCN(C(=O)c2ccc3c(Cl)c4c(nc3c2)CCCC4)CC1,6.65
10,CCN(CC(=O)N1CCN(C)CC1)S(=O)(=O)c1ccc(Cl)cc1,-5.94
11,O=C(NCc1ccccc1)[C@]1(C(F)(F)F)C[C@H](CCc2ccccc2)CCCO1,3.84
12,COc1ccc(C(=O)OCn2nnc3ccccc3c2=O)cc1[N+](=O)[O-],13.6
13,O=C(CSc1nc2ccccc2c(=O)n1CC1CCCO1)Nc1ccccc1 (stereo not shown),-14.1
14,Cc1ccc(NC(=O)N2C(=O)C3(OCCO3)c3ccccc32)cc1,18.2
15,C=CCN1C(=O)S/C(=C/c2ccc(Sc3nc4ccccc4[nH]3)o2)C1=O,3.61
16,COc1cc2c3nnc(-c4ccccc4)c-3cn(Cc3ccc(F)cc3)c2cc1OC,-76.8
17,Fc1cccc(F)c1CN1CCN(c2ncccn2)CC1,15.5
18,COc1cc(/C=C/CO)cc(OC)c1OC/C=C(\C)CCC=C(C)C,1.34
19,O=C1c2ccccc2C(=O)N1CCCCSc1nnc2ccccn12,-22.7
